A selection: hits, their analogues and other compounds. The true share with any hit is near 9.5%.
NS1 function inh: qHTS Assay for Inhibitors of Influenza NS1 Protein Function; Potency, µM (doses to about 46.1 µM), without a hit: at the top dose activity, positive = more growth; actives 0.4% (n = 270,000); AID 2326, 2010; also: actives are rising curves; nearly all actives have a fitted effect of over 50% in size
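Compounds were scored for reversing the slow growth caused by influenza A NS1 in S. cerevisiae, measured by optical density at 600 nm. Assay medium contained 2% galactose at pH 6.0; NS1-free yeast of the same strain were the positive control.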
Pf growth 96h: Primary qHTS for delayed death inhibitors of the malarial parasite plastid, 96 hour incubation; AID 504834, 2011; P. falciparum luciferase reporter growth, 96 h; Potency, µM (series often up to 28.7 µM), for the others: top-dose activity change, negative = inhibition, usual class: inhibitors; actives 6.9% (n = 320,000); active = well fitted inhibition curve with a large enough effect; inconclusive = small, poorly fitted or top-dose-only effect, or another doubt; inactive = no such curve, though single readings can be large or run the other way; also: % is scaled to controls: 0 for no effect and ±100 for the full control effect
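Cell-based qHTS: luciferase-tagged P. falciparum in erythrocytes (2% hematocrit, 0.05% parasitemia final) incubated with compounds for 96 hours, 37 C, 5% CO2; luciferase detection reagent then added and luminescence measured.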
RE007 growth inh: qHTS Assay for Inhibitors of the HIV-1 protein Vpr; actives 0.21% (n = 360,000); Potency, µM (titrated, usually from 92.2 µM), for inactives: at the top dose activity change, negative = less growth, actives largely listed as inhibitors; AID 651644, 2012; S. pombe RE007 Vpr strain, BacTiter-Glo ATP luminescence, 24 h; active = well fitted falling curve with a large enough effect; inconclusive = small, poorly fitted or top-dose-only effect; inactive = no such curve, though single readings can be large or run the other way; also: % is scaled to controls: 0 for no effect and ±100 for the full control effect; nearly all actives have a fitted effect of over 50% in size
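Fission yeast RE007 carrying one integrated HIV-1 vpr copy, seeded at OD 0.01 in PMG+AL medium with 23 nL pinned compound. Grown 24 h at 30 degrees; viability read by BacTiter-Glo luminescence after 5 min.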
Pf growth 48h: Primary qHTS for delayed death inhibitors of the malarial parasite plastid, 48 hour incubation | actives 5.9% (n = 310,000) | P. falciparum luciferase growth in erythrocytes, 48 h | Potency, µM (series often up to 28.7 µM), inactives show at the highest dose activity change, negative = inhibition, actives largely listed as inhibitors; active = well fitted inhibition curve with a large enough effect; inconclusive = small, poorly fitted or top-dose-only effect, or another doubt; inactive = no such curve, though single readings can be large or run the other way; also: % is scaled to controls: 0 for no effect and ±100 for the full control effect
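Erythrocytes infected with P. falciparum carrying an integrated firefly luciferase reporter (2% hematocrit, 0.1% parasitemia final) were exposed to compounds in RPMI 1640 with 0.5% Albumax at 37 C, 5% CO2. Growth inhibition was scored as reduced luminescence.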
SARS PLP yeast: qHTS of Yeast-based Assay for SARS-CoV PLP. S. cerevisiae expressing SARS-CoV PLpro, growth rescue. Potency, µM (top dose mostly 32.9 µM), for the others: at the highest dose activity, positive = growth rescue, most hits filed as activators. actives 0.19% (n = 330,000); also: 0% is about no effect; nearly all actives have a fitted effect of over 55% in size
* marks the source's active call; other numbers are inactive results; i = inactive; u = inconclusive; x = no result given; ! = not confirmed by another sample; [ ] = another dose, or the depositor's remark. Unless noted, calls follow the shape of the full dose curve. Potency is read from the fitted curve at half-maximal effect.

SMILES	NS1 function inh	Pf growth 96h	RE007 growth inh	Pf growth 48h	SARS PLP yeast
CC(=O)Nc1ccc(S(=O)(=O)NCCC(=O)N2CCCCC2)cc1	x	8%	-2%	-22%	-1%
OC1(c2ccccc2Cl)NN=C2CCCCCN21 (stereo not drawn)	x	61%	-5%	-10%	0%
CCOC(=O)C1=C(Cn2cnc3ccccc32)NC(=O)NC1c1ccc(Cl)cc1 (stereo not drawn)	-9%	5.9µM*	-13%	x	u
COc1cc(OC)c(-c2nc3c[n+](CC(=O)c4ccccc4)ccc3n2C)cc1OC	17%	u	-13%	1.9µM*	-1%
COc1ccc(OC)c(NC(=O)CSc2ccc3nnc(-c4cccnc4)n3n2)c1	x	12µM*	-5%	u	-1%
O=c1c2ccccc2c(C=Nc2cccc(S(=O)(=O)NC3=NCCCCC3)c2)c(O)n1Cc1ccccc1	12%	u	12%	1.7µM*	0%
Cc1cc(N/N=C/c2ccc(Cl)cc2)nc(NCc2ccccc2)n1	-14%	0.74µM*	-23%	1µM*	-25%
O=C(O)[C@@H]1[C@H](C(=O)O)[C@H]2C(=O)C=C[C@H]1N2Cc1ccccc1	-1%	x	x	x	x
CCC(=NCCCN(CC)CC)c1c(O)n(C2CCCCC2)c(=O)[nH]c1=O	-3%	-8%	-6%	-30%	3%
CC(NC(=O)C1CCCN1C(=O)OCc1ccccc1)c1ccccc1 (stereo not drawn)	x	u	1%	-1%	-1%
CSc1ccc(S(=O)(=O)N2CCC(C(=O)NCC3CCCO3)CC2)cc1 (stereo not drawn)	-3%	7%	-15%	0%	1%
CCCCc1ccc(NC(=O)CSc2nc(=O)n(CCCN3CCOCC3)c3c2CCC3)cc1	x	u	2%	u	2%
C[C@H](NC(=O)c1ccco1)C(=O)N1CCN(c2ccc(C(F)(F)F)cn2)CC1	x	x	-8%	x	-1%
C=CCn1c(O)c(C(C)=NCCC(c2ccccc2)c2ccccc2)c(=O)[nH]c1=O	7%	12µM*	21%	-13%	9%
CC(=O)c1ccc(N2CCN(C(=O)Nc3ccc(Cl)cc3)CC2)cc1	x	7%	1%	u	-2%
CCOC(CN=c1nc(N(C)C)ss1)OCC	x	x	-14%	x	x
CCc1ccc(NC(=O)CSc2nc(=O)n(CCCN3CCOCC3)c3c2CCC3)cc1	x	u	1%	u	-2%
C[C@H](NC(=O)c1ccc(Cl)c(Cl)c1)c1ccc(-c2ccccc2)cc1	0%	x	x	x	x
O=C(NC1CCCC1)c1ccc(Cl)c(S(=O)(=O)N2CCOCC2)c1	5%	9%	-4%	4.7µM*	5%
Cc1nnc(-c2cccc(Br)c2)c2cn(-c3ccccc3)nc12	u	13%[5.75 µM]	-11%	11%	3%
COc1cc2nc(N3CCN(C(=O)[C@@H]4COc5ccccc5O4)CC3)nc(N)c2cc1OC	x	13µM*	x	15µM*	x
CCCC1=Nc2cc(C(=O)NCCCOCC)ccc2Sc2ccccc21	-2%	13µM*	-15%	u	-4%
Cc1ccc(C)c(CN2CCC(CNC(=O)Nc3ccc(C)c(C)c3)CC2)c1	-3%	14%	-1%	4.1µM*	0%
COP(=O)(OC)C(Nc1ccccc1)c1ccccc1 (stereo not drawn)	23%	17µM*	-4%	10%	6%
Cc1ccc(OCCNC(=O)c2ccccc2F)cc1	-5%	-5%	-18%	-5%	1%
SMILES	NS1 function inh	Pf growth 96h	RE007 growth inh	Pf growth 48h	SARS PLP yeast
CC1CC(C)CN(C(C(=O)NC2CCCCC2)c2ccnc3ccccc23)C1 (stereo not drawn)	x	x	-7%	x	x
CC(C)(C)C(=O)NCCCC(=O)O	x	-11%	x	u	x
Cc1ccc(C)c2c1cc(C)c1nnc(SCC(=O)Nc3nc4c(s3)CCCC4)n12	11%	11%	-2%	-1%	-6%
CCOC(=O)c1sc(NC(=O)CSc2nc3c(c(=O)n2-c2ccc(C)cc2)SCC3)c(C(=O)OCC)c1C	15%	12µM*	20%	u	-2%
COc1ccc(-n2cnc3c(sc4nc(N5CCOCC5)c5c(c43)CCCC5)c2=O)cc1	x	2.9µM*	6%	-2%	2%
O=C(/C=C/c1ccco1)Nc1ccc(C(=O)N2CCOCC2)cc1	9%	9.3µM*	-10%	2%	-12%
CC(C)CCOP(=O)(c1ccc(N(C)C)cc1)C(Nc1ccccc1)c1ccc(N(C)C)cc1 (stereo not drawn)	0%	u	2%	u	0%
O=C(C1=C[C@H](c2csc3ccccc23)C[C@H](OCc2ccc(CO)cc2)O1)N1CCN(Cc2ccccc2)CC1	-37%	9.3µM*	-3%	u	-4%
O=c1oc2ccccc2cc1-c1ccccc1	-8%	-6%	-26%	49%	-1%
CCOC(=O)c1c(NC(=O)CSc2nc3ccccc3c(=O)n2-c2ccccc2)sc(C(C)=O)c1C	7%	2.3µM*	u	0.21µM*	6%
O=[N+]([O-])c1ccc(N=Nc2ncc[nH]2)cc1	-65%	32%	-24%	u	-11%
Cc1noc(C)c1CSCC(=O)Nc1ccccc1N1CCCC1	x	x	-8%	x	x
Cc1ccccc1C1c2[nH]c3ccccc3c2C[C@H]2C(=O)N(C3CC3)CC(=O)N12 (stereo partly drawn)	2%	3.7µM*	3%	12µM*	0%
CS(=O)(=O)Nc1ccccc1-c1cccc2nccn12	x	x	1%[18.4 µM]	x	x
C=C(C)COc1ccc(-c2[nH]ncc2Oc2ccccc2OCC)c(O)c1	-136%	1.2µM*	u	1.3µM*	-21%
CCOc1cc(/C=N/NC(=O)C2CC2)ccc1OC(C)C	4%	u	-20%	-18%	11%
O=C1N(c2ccccc2C(F)(F)F)O[C@@]1(c1ccccc1)C1CCCCC1	x	u	-4%	1.5µM*	-14%
COc1ccc([N+](=O)[O-])cc1NC(=O)C(C)N(C)Cc1cccc(OC)c1OC (stereo not drawn)	2%	u	-19%	-18%	13%
Cc1ccc(CSCC(=O)N(C)CC(=O)Nc2c(Cl)cccc2Cl)cc1	x	u	-1%	10µM*	-3%
O=C(NCC(=O)N(c1ccc2c(c1)OCCO2)C(C(=O)NC1CCCC1)c1ccco1)c1ccco1 (stereo not drawn)	-6%	0.83µM*	-5%	u	-14%
COc1ccc(C2=C(C=C(C#N)C#N)C(c3ccccc3C)c3ccccc3O2)cc1OC (stereo not drawn)	27%	u	-9%	9.3µM*	11%
O=[N+]([O-])c1ccc(-c2ccccc2)c([As](=O)(O)O)c1	-5%	2.1µM*	x	12µM*	1%

Screening data (PubChem)
